ChEMBL document CHEMBL3988442, “University of Dundee, Small-Polar-MMV Screening Library” (2021)

Assays:
[1] = target: T1, Aspartate--tRNA(Asp/Asn) ligase (Mycobacterium tuberculosis (strain ATCC 25618 / H37Rv)) (UniProt P9WFW3); assay: Assay for Asp RNA synthetase-1 from Mycobacterium tuberculosis; assay type: functional; design: scale not given: direction of the effect not stated beside the values; details: 30 µM; also: in the data most compounds retested in dose-response had high values
T1 sequence (whole entry): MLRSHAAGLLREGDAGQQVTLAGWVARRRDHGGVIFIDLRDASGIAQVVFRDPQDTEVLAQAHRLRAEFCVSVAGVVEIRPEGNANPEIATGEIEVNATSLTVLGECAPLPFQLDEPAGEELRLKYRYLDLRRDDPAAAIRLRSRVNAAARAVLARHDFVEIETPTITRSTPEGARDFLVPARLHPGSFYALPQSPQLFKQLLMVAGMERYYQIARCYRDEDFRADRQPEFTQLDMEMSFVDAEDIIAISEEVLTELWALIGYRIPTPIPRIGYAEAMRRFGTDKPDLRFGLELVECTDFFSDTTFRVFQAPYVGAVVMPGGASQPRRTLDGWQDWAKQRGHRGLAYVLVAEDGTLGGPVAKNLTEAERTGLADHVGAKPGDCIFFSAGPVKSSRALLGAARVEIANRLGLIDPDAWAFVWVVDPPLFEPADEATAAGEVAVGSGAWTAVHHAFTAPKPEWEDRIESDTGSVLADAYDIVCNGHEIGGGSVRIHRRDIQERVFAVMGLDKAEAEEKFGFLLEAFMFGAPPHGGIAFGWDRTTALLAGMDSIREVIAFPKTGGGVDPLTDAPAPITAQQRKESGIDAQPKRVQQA

[2] = target: Shiga toxin 2 (Escherichia coli O157:H7) (UniProt P09385+P09386); assay: E. coli 0.157:H7 Shiga Toxin SOP - stx2 screening assay; assay type: functional; design: scale not given: direction of the effect not stated beside the values; details: 30 µM

SMILES	Percent Effect [1]	Percent Effect [2]
CCn1cc(NC(=O)NCc2ccc(CN3CCOCC3)cc2)cn1	3.24%	-35.1%
Cc1nnc(CN2CCC(N(C)Cc3nnc(C4CC4)n3C)C2)o1 (centres undefined)	-1.43%	18.5%
CC(C)N1CCCC2(CCN(C(=O)CCCn3cncn3)C2)C1=O (centres undefined)	-0.717%	11.1%
CC(=O)c1cccc(OCCCC(=O)N(C)Cc2ccccn2)c1	-1.04%	-20%
CC(C)c1nnc2n1CCN(C(=O)c1cccc(C(F)(F)F)c1)C2	0.896%	-0.987%
NC(=O)CSCCC(=O)N1CCCC1c1ccsc1 (centres undefined)	-7.94%	6.46%
CCC(C)NC(=O)N1CCCn2cnc(CO)c2C1 (centres undefined)	-2.9%	-0.62%
CC(NC(=O)NCC1(c2ccc(F)cc2)CCC1)c1nncn1C (centres undefined)	2.25%	32.9%
CO[C@H]1CCN(S(=O)(=O)c2cn(C)cn2)[C@H]1Cc1cnn(C)c1	7.16%	5.54%
c1cc(-c2cnccn2)cc(-c2ccn(CCN3CCCC3)n2)c1	1.97%	-29.3%
Cc1nc(C)n(C2CCCN(C(=O)COCc3ccccc3)C2)n1 (centres undefined)	-4.95%	-2.76%
Cc1cc(CN(C)C2CCCN(Cc3noc(C4CC4)n3)C2)no1 (centres undefined)	1.66%	28%
CC(C)n1ccnc1C1CCN(C(=O)C2COc3ccccc3O2)CC1 (centres undefined)	-1.53%	13.2%
Cc1cncc(C(=O)N2CCCC(C(=O)CCc3ccccc3)C2)c1 (centres undefined)	13.2%	-26.1%
Cc1ccc2c(c1)OCCCC2NCc1nnc2n1CCCCC2 (centres undefined)	-4.58%	3.72%
O=C(c1ccc(F)cc1)N1CCN2C[C@H](OCc3ccccn3)C[C@H]2C1	-1.3%	10.7%
COc1ccccc1C(O)CNC(=O)Nc1ncccc1C (centres undefined)	-3.63%	8.45%
COCCN1C[C@@H]2CN(c3ncccn3)C[C@@H]2C1=O	0.324%	-15.3%
COc1ccc(S(=O)(=O)NCc2cccnc2N(C)C)cc1F	-1.03%	-9.13%
O=C(O)C1(Cc2cc(-c3cccc(F)c3)no2)CCOCC1	-1.59%	9.34%
CCc1nccn1C1CCCN(C(=O)c2ccc3[nH]cnc3c2)C1 (centres undefined)	0.869%	11.5%
CNc1ccc(CC2CCCN(C(=O)c3cncnc3C)C2)nn1 (centres undefined)	0.485%	29.8%
CC(C)n1c(C2CCCN(Cc3ccnn3C)C2)nc2ccccc21 (centres undefined)	-2.04%	1.29%
O=C(NCc1ccccc1)[C@H]1C[C@@H]2CN(S(=O)(=O)C3CC3)C[C@H]1O2	6.82%	2.32%

SMILES	Percent Effect [1]	Percent Effect [2]
COc1ccc(CN2CCC3(CC2)CCN(c2ncccn2)CC3)cc1	2.89%	-0.95%
O=C(c1nc(-c2ccc3cc[nH]c3c2)no1)N1CCCC1	-0.958%	-77.4%
CN(C(=O)c1ccccc1Cl)C1CCN(c2ccccn2)CC1	5.42%	19.1%
CCc1nc(C2CCCN2C(=O)c2ncoc2CC)no1 (centres undefined)	-3.37%	4.73%
Cc1occc1C(=O)NCc1ccc(N2CCCC(C(N)=O)C2)cc1 (centres undefined)	1.75%	-14.7%
CCc1nnc2n1CCN(Cc1ccc(C(=O)N3CCCC3)cc1)C2	-3.93%	-0.0173%
CN(C)[C@@H]1CN(Cc2ccco2)C[C@@H]2CCCO[C@@H]21	-2%	6.7%
CCn1cnnc1CNC(=O)c1ccc(Cl)cc1F	1.24%	-53.7%
COc1ccc(C(O)CNC(=O)NCc2csc(C)n2)cc1 (centres undefined)	-1.2%	-23.7%
Cc1nnc(NC(=O)NCc2ccc(N3CCN(C)CC3)nc2)s1	3.74%	24.2%
O=C(CCc1cccnc1)N1CCCC(n2cncn2)C1 (centres undefined)	-2.66%	1.94%
O=C(c1cccc2c1OCO2)N1CCCC1c1noc(C2CC2)n1 (centres undefined)	-11.7%	-15.1%
Cc1cnn(CC2CCCN2CC(=O)N(C)Cc2ccc(C)o2)c1 (centres undefined)	0.457%	-11.2%
C=C1c2ccccc2C(=O)N1CCC(=O)N1CCNC(=O)C1	-2.35%	25.2%
CC(C)c1nc(C2CCCN2CCCc2nc3ccccc3o2)no1 (centres undefined)	-3.53%	17.3%
COc1cc(CNCc2ccc(C(C)O)cc2)cc2c1OCO2 (centres undefined)	-6.24%	-48%
CC(=O)c1ccc(OCC(=O)NC(C)CCc2ccco2)cc1 (centres undefined)	4.56%	-18.5%
CCC1CN(CC(=O)N2CCC2)CCN1CCOC (centres undefined)	7.2%	9.62%
CCOCc1ncn2c1CN(C(=O)Nc1cccc(C)c1)CC2	1.59%	-12.7%
FC(F)(F)C1CCc2nnc(CNCc3ccsc3)n2C1 (centres undefined)	-0.0705%	3.92%
Cc1ccc(CNC(=O)N2CCCCC2CCNS(C)(=O)=O)cc1 (centres undefined)	1.04%	6.21%
Cn1cc(C(=O)N2C[C@@H]3COC[C@]3(COCc3cccnc3)C2)cn1	-0.306%	-6.37%
CC(O)CN1CCC(CNCc2cccc(C(N)=O)c2)CC1 (centres undefined)	-0.954%	12.7%
